# Assay outcomes (PubChem)
# This is a sample that favours compounds with a hit; in the whole collection about 4% have one here.
# AF4-AF9 inh – inhibitors of human MLL-AF4/AF9 interaction | P42568 | AlphaScreen, biotin-AF4 peptide binding to FLAG-AF9 | inhibition, % at 10 µM | 0.47% of 350,000 active | AID 651704;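 active means every replicate reaching a set inhibition limit, whatever the replicate mean, cut at about 25% in these data; inconclusive means mean inhibition reaches that limit but some replicates miss it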
# Target sequence (P42568 whole entry, looked up): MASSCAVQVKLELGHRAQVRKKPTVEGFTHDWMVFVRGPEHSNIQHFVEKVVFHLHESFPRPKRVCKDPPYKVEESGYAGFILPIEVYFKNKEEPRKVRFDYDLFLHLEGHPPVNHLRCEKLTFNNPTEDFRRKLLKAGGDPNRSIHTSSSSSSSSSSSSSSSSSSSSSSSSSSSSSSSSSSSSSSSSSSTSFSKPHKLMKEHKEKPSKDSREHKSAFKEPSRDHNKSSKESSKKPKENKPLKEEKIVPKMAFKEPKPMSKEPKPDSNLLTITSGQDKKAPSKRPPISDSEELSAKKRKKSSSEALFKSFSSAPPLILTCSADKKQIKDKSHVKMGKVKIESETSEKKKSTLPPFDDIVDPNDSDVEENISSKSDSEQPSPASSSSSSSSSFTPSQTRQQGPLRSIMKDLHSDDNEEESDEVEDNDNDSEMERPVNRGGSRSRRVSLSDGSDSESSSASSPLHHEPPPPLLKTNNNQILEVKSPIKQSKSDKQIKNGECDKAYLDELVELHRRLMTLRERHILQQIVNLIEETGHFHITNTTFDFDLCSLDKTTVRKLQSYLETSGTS
# RAD52 inh – blocks human RAD52 DNA annealing; P43351; recombinant RAD52 DNA annealing, FRET fluorescence; inhibition, % at 18.7 µM; 0.46% of 360,000 active; AID 651710;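 active means every replicate showing at least 50% inhibition; inconclusive means mean inhibition at least 50% but not in every replicate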
# FGF22 binding – FGF22 (human) thermal shift binding; recombinant FGF22 thermal shift, SYPRO orange fluorescence; percent of sucrose octasulfate shift, DMSO zero; activity (Tm shift, normalised), % at 9.99 µM; 1.5% of 340,000 active;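 active means mean Tm shift, scaled 0 neutral to 100 positive control, at about 1.3% or above, every replicate too, limit read from the data; inconclusive means no clear call, values can overlap the other calls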
# DENV2 CPE rescue – inhibitors of DENV2 cytopathic effect | DENV2-infected cells, cytopathic effect rescue, plate reader | CPE inhibition, % at 9.99 µM | 1.7% of 350,000 active | AID 651640; in the data active means CPE inhibition above about 20%, passing the limit was not always enough; inconclusive means no clear call, values can overlap the other calls; tested in BHK-21 cells
# ERAP1 HTS inh – blocks human ERAP1 aminopeptidase activity. 0.15% of 340,000 active. recombinant ERAP1, Leu-AMC fluorescence, 60 min. AID 652197. inhibition, % at 10.7 µM;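 active means mean replicate inhibition of at least 30%, or all replicates individually reaching that 30% level; inactive means mean below 30% and not every replicate reaching it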
# Numbers stand for hits; n = inactive; u = inconclusive; x = no result given; ! = repeats disagree.
SMILES,AF4-AF9 inh,RAD52 inh,FGF22 binding,DENV2 CPE rescue,ERAP1 HTS inh
C/C(=N\NC(=O)c1ccccc1NC(=O)c1ccc(Cl)cc1)c1ccncc1,n,n,43.0,n,n
CN(C)CCCNC(=O)C[C@H]1CC[C@@H]2[C@H](COc3ccc(NC(=O)c4ccccc4F)cc3C(=O)N2C)O1,n,n,n,n,n
CCCNC(=O)N1[C@@H](CO)[C@@H](c2ccccc2)[C@@H]1CNC(=O)c1ccccc1,n,n,n,n,n
COc1ccc2c3c([nH]c2c1)[C@@H](CO)N(C(=O)c1ccccc1)CC31CN(C(=O)Nc2cccc(F)c2)C1,n,n,n,n,n
C[C@@H]1CN([C@H](C)CO)C(=O)c2cc(NC(=O)Nc3ccc(F)cc3)ccc2O[C@H]1CN(C)Cc1ccc(C(F)(F)F)cc1,n,n,n,n,n
COc1ccc2c3c([nH]c2c1)[C@H](CO)N(C(=O)Nc1c(C)noc1C)CC31CCN(CC2CC2)CC1,n,n,n,42.1,n
COc1cccc(-c2ccc([C@H]3[C@H](CO)N4CCCCN(Cc5cncnc5)C[C@@H]34)cc2)c1,n,n,n,n,n
C[C@@H]1CCCCO[C@H](CN(C)Cc2ccc3c(c2)OCO3)[C@H](C)CN([C@H](C)CO)C(=O)c2cc(NC(=O)Nc3ccccc3)ccc2O1,n,n,n,n,n
O=C(NC1=NCCS1)C12CC3CC(CC(C3)C1)C2,n,n,n,n,n
O=C(CCCN1C(=O)/C(=C/c2cccc(Br)c2)SC1=S)Nc1cccnc1,n,n,n,x,n
CCOC(=O)c1c(CN2CCOCC2)n(C)c2cc(Br)c(O)c(CN(C)C)c12,n,n,n,n,n
Cc1ccc(S(=O)(=O)Nc2ccc3c(c2)CC(=O)N([C@@H](C)CO)C[C@@H](C)[C@H](CN(C)C(=O)Nc2cccc4ccccc24)O3)cc1,n,n,n,n,n
CCC(=O)NC[C@H]1[C@H](c2ccc(-c3cccc(F)c3)cc2)[C@H](CO)N1C(=O)CC,n,n,n,29,n
C[C@@H]1CN([C@H](C)CO)C(=O)c2cc(NC(=O)Cn3cnnn3)ccc2O[C@H]1CN(C)C(=O)Nc1ccc2c(c1)OCO2,n,n,n,n,n
N#C[C@@H]1[C@@H](c2ccccc2C2=CCCCC2)[C@@H](CO)N1C(=O)CN1CCOCC1,n,n,n,30.3,n
COc1ccc(-c2sc3cc(OC)c(OC)cc3c2C#CC(C)(C)O)cc1,n,n,n,23.8,n
FC(F)Oc1ccc(NC(=S)N2CCN(Cc3ccccc3)CC2)cc1,n,n,44.4,n,n
CCn1cc(-c2ccnc3cc(C(=O)O)nn23)c(C)n1,n,n,43,n,n
CC(=O)N1[C@@H]2c3ccc(C4=CCCCC4)c(=O)n3C[C@H]1[C@H](CO)[C@H]2C(=O)NC1CCC1,n,n,n,n,n
CCS(=O)(=O)N1CCC2(CC1)CN(S(=O)(=O)c1cccc(OC)c1)[C@H](CO)c1[nH]c3cc(OC)ccc3c12,n,n,n,n,n
C[C@@H]1CCCCO[C@H](CN(C)S(=O)(=O)c2cccs2)[C@@H](C)CN([C@@H](C)CO)C(=O)c2cc(NC(=O)c3ccccc3)ccc2O1,x,x,n,22.8,x
S=C(NCc1ccccc1Cl)NC1CCCC1,n,n,43.4,n,n
CC(=O)c1ccc(NC(=O)CSc2nc(C)cc(C)c2C(N)=O)cc1,n,n,43,n,n
Cc1nc(NCCc2ccccc2)c2nnn(Cc3ccccc3Cl)c2n1,n,n,n,n,n
C[C@H]1CCCCO[C@@H](CN(C)C(=O)Nc2ccccc2)[C@@H](C)CN([C@@H](C)CO)C(=O)c2cc(NC(=O)Nc3ccc(C(F)(F)F)cc3)ccc2O1,n,n,n,36,x
SMILES,AF4-AF9 inh,RAD52 inh,FGF22 binding,DENV2 CPE rescue,ERAP1 HTS inh
O=c1[nH]c2ccc(Br)cc2c(-c2ccccc2)c1N1CCOCC1,25,n,n,n,n
C[C@H](O)C#Cc1ccc([C@H]2[C@@H](CO)N3CCCCN(CC4CCOCC4)C[C@@H]23)cc1,n,n,n,n,n
Cc1ccccc1S(=O)(=O)N1CCCCN2[C@H](CO)[C@H](c3ccc(-c4cncnc4)cc3)[C@@H]2C1,n,n,n,36.1,n
O=C(c1ccccc1Br)N1CCN(Cc2ccc3c(c2)OCO3)CC1,n,n,n,50.3,n
O=C(Nc1ccc(F)cc1)N[C@H]1CC[C@@H](CCNS(=O)(=O)c2cccc(Cl)c2)O[C@H]1CO,n,n,n,n,n
O=C(N[C@@H]1C=C[C@@H](CC(=O)N2CCc3ccccc3C2)O[C@H]1CO)C1CCC1,n,n,n,n,n
Nc1nc(-c2ccccc2)c(CCCOc2ccc(NC(=O)CBr)cc2)c(=O)[nH]1,n,n,n,24,n
C[C@@H]1CCCCO[C@@H](CN(C)C)[C@H](C)CN([C@@H](C)CO)C(=O)c2cc(NC(=O)Nc3ccc(C(F)(F)F)cc3)ccc2O1,n,53,n,u,n
CCCC#Cc1ccc2c(c1)O[C@H](CN(C)Cc1ccncc1)[C@@H](C)CN([C@@H](C)CO)S2(=O)=O,n,n,n,n,n
C[C@H](CO)N1C[C@H](C)[C@H](CN(C)Cc2ccccc2)Oc2ccc(NS(=O)(=O)c3ccc(Cl)cc3)cc2CC1=O,n,n,n,27.7,n
COCCNC(=O)COc1ccc(C)cc1C(=O)c1cc(C#N)c(=O)n(C2CC2)c1,n,n,44.4,n,n
Cc1ccc(C(=O)Nc2nnc(CC(=O)N/N=C/c3ccc(O)c(O)c3)s2)cc1,n,n,n,n,n
Cc1ccc(Cn2nc(C)c(/C=N/NC(=O)c3cccnc3)c2C)cc1,n,n,43.0,n,n
COc1cccc(S(=O)(=O)Nc2ccc3c(c2)C(=O)N(C)C[C@H](OC)[C@H](C)CN[C@H](C)CO3)c1,n,n,n,n,n
COc1ccc(-c2cc(C(=O)N3CCN(S(=O)(=O)c4ccccc4)CC3)[nH]n2)cc1,n,n,n,n,x
C[N+](C)(C)CCCCCC(=O)/C=N/O,n,n,n,n,n
Cc1ccc(S(=O)(=O)Nc2ccc3c(c2)CC(=O)N([C@@H](C)CO)C[C@H](C)[C@@H](CN(C)C(=O)Nc2cccc4ccccc24)O3)cc1,n,n,n,32.8,n
O=c1c2ccccc2ncn1Cc1cccc2ccccc12,n,n,43,n,n
CCOC(=O)CSc1ccc(C(=O)Nc2ccc(OC)cc2)cn1,n,n,43,n,n
[O-]/C(=C(\C(=S)NCCN1CCOCC1)[n+]1ccccc1)c1ccc(Cl)s1,n,n,n,n,n
